PostGolgi yeast = growth inhibition of a yeast mutant, post-Golgi transport screen | post-Golgi transport phenotypic cell assay | inhibition, % at 10 µM | 0.9% of 98,000 active | AID 739;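 further: yeast cells grown in 1536-well plates; yeast grown about 18 h at 30C before absorbance read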
CYP2C19 inhib = human CYP2C19 inhibition. P33261. CYP2C19 Supersomes, luciferin-H EGE luminescence, 30 min. inhibition, % at 5 µM. 21% of 96,000 active. AID 778;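 active means CYP2C19 inhibition above a set limit at 5 µM in the primary screen, cut at about 50% in these data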;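 further: plate controls were negative control wells for no effect and 2.5 mM tranylcypromine positive control for full effect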
PostGolgi ctrl = yeast control strain growth, post-Golgi counter-screen; efflux-deficient yeast background strain, growth absorbance A615, 16 h; inhibition, % at 10 µM; 5% of 98,000 active
CYP2C9 activ = CYP2C9 (human) activation | P11712 | recombinant CYP2C9, luciferin-H conversion, luminescence; hits give high values; factor 1 = untreated enzyme, 0 = blocked | activation factor at 5 µM | 1.4% of 96,000 active | AID 1024;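 active means activation factor of 2 or more for CYP2C9 at a 5 µM dose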;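 further: 0 = sulfaphenazole-blocked wells and 1 = vehicle-only wells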
Target sequence (P11712 whole entry, looked up): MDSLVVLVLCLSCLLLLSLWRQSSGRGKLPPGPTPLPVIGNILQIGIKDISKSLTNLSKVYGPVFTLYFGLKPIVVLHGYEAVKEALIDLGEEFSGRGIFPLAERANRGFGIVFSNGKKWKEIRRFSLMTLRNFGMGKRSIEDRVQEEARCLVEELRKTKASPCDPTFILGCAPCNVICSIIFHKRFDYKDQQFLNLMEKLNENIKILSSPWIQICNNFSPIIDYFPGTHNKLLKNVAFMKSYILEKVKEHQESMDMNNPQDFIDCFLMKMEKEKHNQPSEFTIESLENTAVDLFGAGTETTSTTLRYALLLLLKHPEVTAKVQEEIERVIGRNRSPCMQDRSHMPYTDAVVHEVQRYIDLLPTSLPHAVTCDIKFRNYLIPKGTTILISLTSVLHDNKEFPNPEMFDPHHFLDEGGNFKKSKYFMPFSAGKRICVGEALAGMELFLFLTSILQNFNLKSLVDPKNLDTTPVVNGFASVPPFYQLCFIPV
CYP2C19 act = increases human CYP2C19 enzyme activity. 96,000 tested, under 10 active. activation factor at 5 µM. recombinant CYP2C19, luciferin-H EGE luminescence; hits give high values; 0 = fully inhibited enzyme, 1 = untreated enzyme;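 active means activation factor of at least 2 at 5 µM in the primary screen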;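 further: 0 = wells with 2.5 mM tranylcypromine and 1 = vehicle-only wells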
CYP2C9 inhib = human CYP2C9 inhibition; CYP2C9 Supersomes, luciferin-H conversion, luminescence; P11712; 20% of 96,000 active; inhibition, % at 5 µM; AID 777;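 active means blocking of liver enzyme CYP2C9 beyond about 50% at 5 µM, limit read from the data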
Starred values were filed as active, the others as inactive; x = no result shown. This is a sample that favours compounds with a hit; in the whole collection about 32% have one here. Unless noted, no stated cut-off is given here; in the data, active means inhibition above about 30%; inactive means the rest.

SMILES | PostGolgi yeast | CYP2C19 inhib | PostGolgi ctrl | CYP2C9 activ | CYP2C19 act | CYP2C9 inhib
COc1ccc2c(c1)C(=O)N(c1ccccc1)C(=O)C2 | 4 | 19 | 11 | 0.9 | 0.8 | 7
Cc1cc(C)n(S(=O)(=O)c2cc(Cl)ccc2Cl)n1 | 0 | 59* | 9 | 1.7 | 0.4 | -66
CS(=O)(=O)N1CCN(c2ccccc2NC(=O)c2ccc(Br)o2)CC1 | 3 | 32 | 42* | 0.6 | 0.7 | 37
N#CC1=C(N)SC(N)=C(C#N)C1CCc1ccccc1 | -6 | 85* | 7 | 0.1 | 0.1 | 92*
CCc1nc2oc3ccccc3c(=O)c2c(=O)n1CCOC | 0 | 3 | 19 | 1 | 1 | -1
O=C(C(Sc1ccccc1)c1ccccc1)N1CCN(c2ccccc2F)CC1 (stereo not given) | 5 | 86* | 16 | 0.2 | 0.1 | 76*
COC(=O)CSc1nc2cc3c(cc2cc1C#N)OCO3 | 20 | -3 | -5 | 1 | 1 | 0
Cc1ccc(C(C)C)c(OCC(=O)Nc2ccccc2N2CCN(C)CC2)c1 | 0 | 69* | 1 | 0.1 | 0.3 | 87*
COc1ccc(-c2[nH]ncc2-c2cnc(C)s2)c(O)c1 | -4 | 90* | -1 | 0.5 | 0.1 | 50
O=C(CC1COc2ccccc2O1)NCCc1ccccc1 (stereo not given) | -7 | 54* | 9 | 0.6 | 0.5 | 42
O=[N+]([O-])c1cccc(-c2nc(-c3ccccc3)c(-c3cccs3)[nH]2)c1 | -3 | -6 | 7 | 1.2 | 1.1 | -18
COCC(=O)Nc1nc2ccccc2s1 | 0 | 5 | 11 | 1.2 | 0.9 | -16
CCCCn1c(N)c(N(CC(C)C)C(=O)CN(C)Cc2cccc(OC)c2)c(=O)[nH]c1=O | 16 | 56* | 22 | 0.9 | 0.4 | 14
Cc1c(NC(=O)Nc2ccc(Cl)c(Cl)c2)c(=O)n(-c2ccccc2)n1C | -1 | 13 | 12 | 1 | 0.9 | 3
CCCCC1CCC(C(=O)Nc2ccccc2)CC1 (stereo not given) | 18 | 7 | -6 | 0.6 | 0.9 | 41
CCN(CC)C(=S)Sc1c(-c2ccccc2)c2cc(Cl)ccc2[nH]c1=O | 18 | -16 | 32* | 0.9 | 1.2 | 8
COc1ccc(CCNc2oc(-c3ccco3)nc2C#N)cc1 | -7 | x | 10 | x | x | x
CC(OC(=O)c1cccs1)C(=O)NCC1CCCO1 (stereo not given) | 2 | 51* | 0 | 1.1 | 0.5 | -7
Cc1csc(NC(=O)CSc2nc(C)cs2)n1 | 4 | 58* | 9 | 0.9 | 0.4 | 14
COc1cc(C)nc(N2CCC(C(=O)NC3CCCCC3)CC2)n1 | -4 | 46 | 12 | 0.7 | 0.5 | 28
C/C(CC(=O)NCc1ccco1)=N\NC(=O)C(c1ccccc1)c1ccccc1 | -2 | 6 | 10 | 0.5 | 0.9 | 51*
COc1ccc(S(=O)(=O)N2CCCN(Cc3cccc(F)c3)CC2)cc1 | 2 | 60* | 45* | 1.6 | 0.4 | -55
COC(=O)CS(=O)(=O)c1nnc([C@H](Cc2ccccc2)NC(=O)OC(C)(C)C)o1 | 6 | 84* | 3 | 0.2 | 0.2 | 77*
CN(Cc1ccccc1)C(=O)Cn1cccc1C(=O)c1ccccc1 | -4 | 70* | -4 | 0.7 | 0.3 | 30
CCC(CC)C(=O)N(CCc1ccc(OC)cc1)Cc1nc2ccccc2c(=O)[nH]1 | -2 | 32 | 3 | 0.6 | 0.7 | 44
CCOC(=O)Nc1ccc(=O)n(Cc2c(Cl)cccc2Cl)c1 | 6 | 23 | 18 | 0.5 | 0.8 | 53*
CCCCCCC1CC(CCC(=O)Nc2ccc([N+](=O)[O-])cc2)C(=O)O1 (stereo not given) | -7 | 23 | 2 | 0.8 | 0.8 | 19
COc1ccc(C(=O)c2cnc(/N=C/N(C)C)s2)cc1 | 10 | 24 | 10 | 0.8 | 0.8 | 17
COCCCn1c(SCC(=O)Nc2ccc(C(=O)OC)cc2)nc2ccccc2c1=O | -9 | 78* | 6 | 0.1 | 0.2 | 88*
